According to PubChem BioAssay AID485364 (National Center for Advancing Translational Sciences (NCATS), 2010):
About 11,000 (3.1%) of roughly 360,000 compounds were called active. Another 4% or so got no clear call; they are omitted. This excerpt belongs to a sample that is enriched for actives. A number with no mark means an inactive call. Calls come from the whole dose curve; as a rule, active = well fitted inhibition curve with a large enough effect; inconclusive = small, poorly fitted or top-dose-only effect; inactive = no such curve, though single readings can be large or run the other way.

biological target: Schistosoma mansoni thioredoxin glutathione reductase (TGR) (UniProt Q962Y6); assay: qHTS Assay for the Inhibitors of Schistosoma Mansoni Peroxiredoxins; settings: purified TGR, DTNB reduction, TNB absorbance 405 nm; series mostly up to 114 µM; activity change, negative = inhibition: at the top concentration; note: nearly all actives have a fitted effect of over 60% in size
In short: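 First, TGR (20 nM dispensed) and NADPH were mixed with compound. Second, a 15 min room-temperature incubation followed. Third, further NADPH and then DTNB were added to start the reaction. Finally, TNB absorbance was monitored kinetically.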
% is set by controls: 0 for no effect and ±100 for the full control effect; potency is the fitted concentration of half-maximal effect.

Structure (SMILES)	Potency	activity change, negative = inhibition [%]
C/C(=N\Nc1ncc(Cl)cc1Cl)c1ccc(S(=O)(=O)NCc2ccco2)cc1	–	-7.19
CC(=O)c1c(C)n(S(=O)(=O)c2ccc(Cl)cc2)c2ccc(NS(=O)(=O)c3ccc(Cl)cc3)cc12	–	-17.9
Cc1nc2sc3c(c2c(=O)n1NC(=O)CCl)CCCC3	39.8 µM (active)	–
Cc1ccc(NS(=O)(=O)c2ccc(-c3ccc(=O)[nH]n3)o2)c(C)c1	–	-1.72
Cc1oc2ncnc(N3CCCCC3)c2c1C(=O)N1CCN(c2cccc(Cl)c2)CC1	–	14.5
O=C(Nc1nc2ccc(F)cc2s1)c1nc(SCc2ccccc2F)ncc1Cl	–	-1.23
O=C(c1ccco1)N(Cc1nc2ccccc2c(=O)[nH]1)C1CCCC1	–	-35.5
COc1ccc(CC(=O)Nc2nnc3n2CCS3)cc1OC	–	-0.169
CCC/C=C(\CCC)C(NC(=O)Cc1ccccc1)c1ccc(C(=O)OC)cc1 (stereo unspecified)	–	-12.9
O=C(NNC(=O)c1ccco1)Nc1ccccc1	–	4.12
CCC(=O)N1CCc2cc(S(=O)(=O)NC(C(=O)NCCc3ccc(C)cc3)C(C)C)ccc21 (stereo unspecified)	–	6.61
COc1ccccc1C(=O)N/C(=C/c1ccc2c(c1)OCO2)C(=O)Nc1cccc(C(=O)O)c1	–	6.54
CCc1cccc(NC(=O)c2cnc(N3CCOCC3)c3ccccc23)c1	–	-4.16
CCc1ccccc1N1C(=O)CN(S(=O)(=O)CC)CC1(C)C(=O)NC1CCCCC1 (stereo unspecified)	–	-8.36
Cc1ccc(CCNC(=O)c2ccc(CS(=O)(=O)Cc3cccc(C)c3)o2)cc1	–	-27.7
Cc1nc2ccn(Cc3cccs3)c(=O)c2cc1C(=O)NCc1ccc(Cl)cc1	–	-4.6
O=C(Nc1ccc2nc(SCC(=O)N3CCCc4ccccc43)sc2c1)c1ccc(Cl)cc1	–	9.24
Cc1ccc(OCC(=O)Nc2ccccc2C(=O)NC2CC2)cc1C	35.5 µM (active)	–
COc1ccc(/C=C(/NC(=O)c2ccccc2)C(=O)Nc2cccc(C(=O)O)c2)cc1	–	-14.6
O=C(CCC(=O)N/N=C/c1ccc(Br)o1)N/N=C/c1ccc(Br)o1	35.5 µM (active)	–
COc1cccc(NC(=O)CSC2=Nc3ccccc3C3=NC(CC(=O)NC4CCCCC4)C(=O)N23)c1 (stereo unspecified)	–	3.31
Cc1ccc2nc(NC(=O)c3nc(SCc4ccccc4F)ncc3Cl)sc2c1	–	-1.27
CCOc1ccc(C(C)=O)cc1COC(=O)c1cnc(Cl)c(Cl)c1	–	-19.2
NC(=O)C1CCN(C(=O)/C(=C/c2ccco2)NC(=O)c2ccccc2)CC1	–	-24.6

Structure (SMILES)	Potency	activity change, negative = inhibition [%]
O=C(NCC1CCCO1)/C(=C\c1ccco1)NC(=O)c1ccccc1 (stereo unspecified)	–	-35.4
Cc1[nH]c2ccccc2c1C(c1ccccc1)c1cccs1 (stereo unspecified)	–	-3.83
Cc1cccc(Cc2c(C)nc3nc(SCc4ccccc4Cl)nn3c2C)c1	–	1.03
CC(CCO)Nc1nc2c([nH]1)c(=O)n(C)c(=O)n2C (stereo unspecified)	–	-6.03
COc1cccc2c1cc1c(=O)n(CC(=O)N3CCN(c4ccccc4)CC3)nc(C)n12	–	-4.71
CN1C(=O)/C(=C\c2cc(Br)cs2)c2ccccc21	–	-1.32
Cc1ccc(SC(CC(=O)c2ccc(C(C)(C)C)cc2)C(=O)O)cc1 (stereo unspecified)	2 µM (active)	–
Cc1ccc(C(=O)N/C(=C\c2ccco2)C(=O)NC2CCS(=O)(=O)C2)cc1 (stereo unspecified)	31.6 µM (active)	–
Cc1ccc(CNC(=O)CCC(=O)N2Cc3ccccc3Oc3ncccc32)cc1	–	-1.02
NS(=O)(=O)c1ccc(NC(=S)NC(=O)c2cccnc2)cc1	22.4 µM (active)	–
COc1ccc(C(=O)COC(=O)CNC(=O)c2cccs2)cc1Br	–	-32.3
CC(=O)c1ccc(NC(=O)c2nc3nc(C)cc(C(F)F)n3n2)cc1	–	-2.5
Cc1ccc2c(=O)c(C(=O)c3ccc(Cl)cc3)cn(CC(=O)NC3CCCCC3)c2n1	–	4.61
COc1ccc2[nH]c3c(c2c1)CCN(C(=O)CCC1CCCC1)C3c1ccc(F)cc1 (stereo unspecified)	–	-6.55
CCc1ccc(S(=O)(=O)c2nnn3c2nc(NCc2ccccc2OC)c2cc(Cl)ccc23)cc1	–	8.14
Cc1nc2ccccn2c(=O)c1NC(=O)c1c(F)cccc1F	–	2.55
Cc1ccc(OCC(=O)c2cc(C)n(Cc3ccco3)c2C)c([N+](=O)[O-])n1	35.5 µM (active)	–
Cn1c(=O)c(=O)n(C)c2cc(NC(=O)c3ccccc3Br)ccc21	–	0.681
COc1ccc(C2=NC(c3ccncc3)=Nc3ccc(Br)cc3N2)cc1	–	-3.27
CN(Cc1ccccn1)Cc1nc(-c2ccc(Cl)cc2)no1	28.2 µM (active)	–
CCCCCn1c(=O)[nH]c2cc(C(=O)Nc3cc(C)cc(C)c3)ccc2c1=O	–	0.323
O=c1[nH]c(O)c(C=Nc2cc(F)cc(F)c2)c(=O)[nH]1	–	-25.8
Cc1nnc(NCc2ccccc2)c2c1nnn2Cc1ccc(F)cc1	–	5.94
COc1cccc(C(=O)NC2(C(F)(F)F)C(=O)Nc3c2c(=O)[nH]c(=O)n3-c2ccc(C)cc2)c1 (stereo unspecified)	–	6.41

Structure (SMILES)	Potency	activity change, negative = inhibition [%]
Fc1ccccc1Oc1ncnc2c1oc1ccccc12	–	-1.96
Cc1ccc(Cl)cc1NC(=O)CCC(=O)N1CC(C)Sc2ccccc21 (stereo unspecified)	–	0.838
Cc1cc(OC(=O)c2ccc(Cl)cc2)cc(=O)n1C	44.7 µM (active)	–
CCOC(=O)c1ccc(NC(=O)CC2C(=O)N(c3ccccc3)C(=O)N2Cc2cccs2)cc1 (stereo unspecified)	–	4.52
O=C(CSc1nnnn1-c1ccccc1)NCc1ccco1	79.4 µM (active)	–
O=C(O)c1ccc(CSc2nc3cccnc3n2Cc2cccc(F)c2)cc1	–	9.94
CCN(CC(=O)NC(=O)NCc1ccccc1)Cc1nc2ccccc2c(=O)[nH]1	89.1 µM (active)	–
CCN(CC(=O)Nc1cccc(S(=O)(=O)N2CCCCC2)c1)Cc1ccccc1	–	8.89
O=S(=O)(c1ccc(SCc2ccccc2)nc1)N1CCCCCC1	–	-23.4
COc1ccc(C(=O)c2c3ccc([N+](=O)[O-])cc3[n+]([O-])n2CCCN)cc1	25.1 µM (active)	–
O=C(NC(=S)Nc1ccccc1C(=O)O)c1ccc(-c2ccc(Br)cc2)o1	3.55 µM (active)	–
Fc1cc(Br)ccc1NC(=S)Nc1cccnc1	10 µM (active)	–
COc1cc2c(cc1OC)C(COc1ccc(F)cc1)N(C(=O)c1ccccc1F)CC2 (stereo unspecified)	–	-1.72
O=C(CSc1cccc2cccnc12)N/N=C/c1cccnc1	–	10.9
CCSc1nc(O)c(C(c2cccc(OC)c2)c2c(O)nc(SCC)[nH]c2=O)c(=O)[nH]1	5.01 µM (active)	–
Cc1ccc2nc3c(cc(C(=O)NC4CCCCC4)c(=N)n3C(C)C)c(=O)n2c1	–	-3.44
CCN(C(=O)Cn1c(=O)nc(-c2ccccc2)c2cc(Cl)ccc21)c1cccc(C)c1	–	3.12
Cc1ccc(NC(=O)CSc2nc3c(c(=O)[nH]2)CN(Cc2ccc4c(c2)OCO4)CC3)cc1C	–	0.576
COc1ccc2c(C(=O)c3ccc(C)cc3)n(CCC(N)=O)[n+]([O-])c2c1	–	7.84
COc1cccc(-c2nc(S(=O)(=O)c3ccc(C)cc3)c(NCc3ccccc3)o2)c1	44.7 µM (active)	–
CCOc1ccc(CNC(=O)c2cc(=O)[nH]c3ccc(S(=O)(=O)N4CCCCC4)cc23)cc1	–	8.92
Cn1c(SCC(=O)c2cccs2)nnc1-c1ccco1	44.7 µM (active)	–
COc1cccc(NC(=O)Nc2ccc3c(c2)N(C)C(=O)c2ccccc2S3)c1	–	5.44
COc1ccc(-c2nc3sc(CCNS(=O)(=O)c4ccc(F)c(C)c4)c(C)n3n2)cc1	–	6.57

Structure (SMILES)	Potency	activity change, negative = inhibition [%]
COc1ccc(NC(=O)C(=O)NCc2ccco2)cc1	–	0.649
CCC(=O)Nc1ccccc1-c1nc2ccccc2n(CC(=O)Nc2ccc(C)c(C)c2)c1=O	–	4.89
CC(C)(C)c1ccc(/C=C/C(=O)NC2CCS(=O)(=O)C2)cc1 (stereo unspecified)	–	12.1
Cc1nn(C(C)C(=O)NCCc2ccccc2)c(=O)c2c1sc1ccccc12 (stereo unspecified)	–	-6.91
Cc1ccc(COC(=O)CN2C(=O)NC3(CCCC3)C2=O)cc1	–	-26.1
CCOc1ccc(CCNC(=O)Cn2nc(CC)n3c(cc4sc(CC)cc43)c2=O)cc1OCC	–	0.777
C[C@H]1CCC(=O)N([C@H](CSc2ccccc2)Cc2ccccc2)CC1	–	-20
CCOc1ccccc1N(C)C(=O)c1cc2c(s1)-c1ccccc1OC2	–	0.733
CCS(=O)(=O)c1ncc(N(Cc2ccc(F)cc2)Cc2ccco2)c(C(=O)Nc2cc(C)ccc2C)n1	–	-6.61
O=C(Nc1ccc(C(=O)O)cc1)/C(=C\c1ccccc1)NC(=O)c1ccc(Br)cc1	–	0.921
O=C1CC[C@H](O)CCN1[C@H](CSc1ccc(Br)cc1)Cc1ccccc1	–	-6.32
Cn1c(=O)c2c(SCC(=O)N3CCc4ccccc43)nc(-c3ccc(Cl)cc3)nc2n(C)c1=O	–	0.229
CN(C)S(=O)(=O)c1cc(NC(=O)CN2C(=O)NC3(CCCc4ccccc43)C2=O)ccc1Cl (stereo unspecified)	–	-7.41
CCOC(=O)c1c(C)[nH]c(CCC(=O)NCCCN2CCN(c3cccc(Cl)c3)CC2)c1C	–	-6.57
COc1ccccc1/C=C/C(=O)NC(=S)N1CCOCC1	–	-5.17
CCn1cc(C(=O)N(C)Cc2ccccc2)c(=O)c2cc(S(=O)(=O)N3CCCCCC3)ccc21	–	6.08
CN1C(=O)/C(=N/OC(=O)c2ccccc2Br)c2ccccc21	12.6 µM (active)	–
O=C(NNC(=S)Nc1ccc(Br)cc1Cl)c1ccco1	–	-15.5
Cc1ccc(CSCC(N)C(=O)O)cc1 (stereo unspecified)	28.2 µM (active)	–
CSc1nn(Cc2cccc(C)c2)c(N)c1S(=O)(=O)c1ccccc1	–	12.3
CN(C(=O)c1ccc2c(c1)N(Cc1cccc(Cl)c1)C(=O)c1ccccc1S2=O)C1CCCCC1 (stereo unspecified)	–	13.3
CCc1ccc(Nc2nn3c(=O)c4cc5c(cc4nc3s2)OCO5)cc1	–	-4.94
O=C(CSc1ncc(CO)n1Cc1ccc(Cl)cc1)NCc1ccc(F)cc1	–	-2.38
COc1ccc(N=C2SC(C(=O)Nc3ccc(F)cc3)CC(=O)N2C)cc1 (stereo unspecified)	–	-2.04
